DT40 TDP1 CPT: DT40-hTDP1 cell growth loss with CPT | AID 686979 | chicken DT40 Tdp1-/-;hTDP1 cells + 20 nM CPT, ATP luminescence, 48 h | 12% of 420,000 active | Potency, µM (highest dose often 46.2 µM), usual class: inhibitors; note: nearly all actives have a fitted effect of over 55% in size
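Chicken DT40 Tdp1-/- cells complemented with human TDP1, 400 cells/well, exposed to compounds plus 20 nM camptothecin for at least 48 h at 37 C; viability read as ATP content by CellTiter-Glo luminescence.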
DRD3 agonist: D3 dopamine receptor (human) agonism | P35462 | D3R DiscoveRx beta-arrestin cells, luminescence, 90 min | max activation, % | 0.58% of 410,000 active | AID 652048; in the data active = max activation above about 30%
Target sequence (P35462 whole entry, looked up): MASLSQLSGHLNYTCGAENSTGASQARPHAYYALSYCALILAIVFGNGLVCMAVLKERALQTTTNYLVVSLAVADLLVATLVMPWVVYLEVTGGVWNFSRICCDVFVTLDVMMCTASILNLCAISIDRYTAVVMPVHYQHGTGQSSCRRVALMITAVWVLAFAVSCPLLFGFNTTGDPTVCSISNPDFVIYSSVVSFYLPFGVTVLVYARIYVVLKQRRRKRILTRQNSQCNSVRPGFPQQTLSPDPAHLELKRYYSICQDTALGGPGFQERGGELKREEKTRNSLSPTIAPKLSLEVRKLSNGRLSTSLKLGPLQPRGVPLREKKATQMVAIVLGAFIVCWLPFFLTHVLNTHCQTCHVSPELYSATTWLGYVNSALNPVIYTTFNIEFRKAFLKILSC
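Agonist-mode cell screen: cells plated at 1500/well and incubated overnight at 37 °C, then exposed to library compounds for 90 min at 37 °C. Detection reagent was added for 30–60 min at room temperature, and luminescence was read.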
DRD3 antagonist: antagonists of human D3 dopamine receptor; D3R cells, DiscoveRx beta-arrestin luminescence, antagonist mode; active compounds read low; 2.5% of 360,000 active; AID 652054; P35462; max response, negative = inhibition, %; in the data active = max response below about -50%; inconclusive = no clear call, values can overlap the other calls
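Cells expressing the human receptor were seeded at 1500 cells/well, incubated overnight at 37 degrees C in 5% CO2, then exposed to library compounds with dopamine controls for 90 minutes at 37 degrees C before luminescent detection.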
IL-1B inflam inh: blocks inflammasome-driven IL-1 beta release; THP-1 LPS/ATP IL-1B secretion, AlphaLISA, 16 h; active compounds read low; activity change, % at 57.5 µM; 4.7% of 360,000 active; in the data active = activity change below about -50%; inconclusive = mostly about -30% to -49%
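Secreted IL-1B measured by AlphaLISA bead assay after 16 h compound exposure of THP-1 cells; compounds (final up to 57.5 uM) added 1 h before LPS (250 ng/mL) and ATP (1.25 mM) stimulation; lower signal means less secretion.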
ClpP mod: qHTS Assay for Activators of ClpP. ATP-dependent Clp protease proteolytic subunit (Bacillus subtilis (strain 168)), P80244. purified B. subtilis ClpP, FRET peptide cleavage, 20 min. Potency, µM (series often up to 57.5 µM). 1.9% of 340,000 active. AID 651965, 2013; active = well fitted falling curve with a large enough effect; inconclusive = small, poorly fitted or top-dose-only effect; inactive = no such curve, though single readings can be large or run the other way; note: the source files actives as falling curves though it sought activators and does not explain the sign; nearly all actives have a fitted effect of over 65% in size
Target sequence (P80244 whole entry, looked up): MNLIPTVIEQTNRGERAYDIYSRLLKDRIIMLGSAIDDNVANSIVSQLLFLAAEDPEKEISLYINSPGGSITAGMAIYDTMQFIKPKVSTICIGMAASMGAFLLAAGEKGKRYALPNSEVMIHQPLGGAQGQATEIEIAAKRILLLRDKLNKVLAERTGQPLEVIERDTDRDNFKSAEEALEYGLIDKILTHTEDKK
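ClpP 10 microg/mL final, pH 8 Tris/KCl buffer with BSA, glycerol, Tween-20; compound pinned in; FRET-FV substrate; RT 20 min; Ex320/Em430; ΔFRET vs ADEP 5.8 microM, DMSO, no enzyme.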
TDP1 cell noCPT: qHTS for Inhibitors of human tyrosyl-DNA phosphodiesterase 1 (TDP1): qHTS in cells in absence of CPT. 15% of 420,000 active. Potency, µM (top dose mostly 46.2 µM), most hits filed as inhibitors. DT40 Tdp1-/- hTDP1 cells, no CPT, ATP luminescence, 48 h; note: nearly all actives have a fitted effect of over 55% in size
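No-CPT arm: Tdp1-/-;hTDP1 DT40 cells (400/well) plus compounds, incubated ≥48 hr at 37 °C. Readout CellTiter-Glo luminescence.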
Hits are given with their value; . = inactive; ? = inconclusive; / = not tested or not shown. Sampled rows, rich in hits. Any-hit rate of the full collection: about 21%. Unless noted, calls come from the whole dose curve; as a rule, active = well fitted inhibition curve with a large enough effect; inconclusive = small, poorly fitted or top-dose-only effect; inactive = flat fitted curve, though single readings scatter.

SMILES | DT40 TDP1 CPT | DRD3 agonist | DRD3 antagonist | IL-1B inflam inh | ClpP mod | TDP1 cell noCPT
Cc1ccc(N(CC(=O)NCc2ccco2)C(=O)CNS(=O)(=O)c2ccc(F)cc2)c(C)c1 | . | . | . | -95 | . | .
Cc1ccccc1N(CC(=O)Nc1ccccc1C(=O)NCc1ccco1)S(=O)(=O)c1ccccc1 | ? | . | . | . | ? | 16µM
COc1ccc(C(O)c2nc(-c3cc4ccccc4o3)cs2)cc1 (configuration not stated) | ? | . | . | . | . | ?
Cc1ccc(CN2CCN(Cc3c(C)nn(-c4ccc(F)cc4)c3C)CC2CCO)o1 (configuration not stated) | . | . | . | . | . | .
CC(C)OC(=O)c1c(-c2ccc(C(C)C)cc2)csc1NC(=O)C1CCCO1 (configuration not stated) | ? | . | . | . | . | 15µM
Cc1c(O)c(=O)n(-c2ccccc2)n1C | . | . | -56.5 | . | . | .
CCCNC(=O)C1(CC2CC(c3ccccc3)=NO2)CCNCC1 (configuration not stated) | . | . | . | . | . | .
Cc1sc(NC(=S)NC(=O)c2ccco2)c(C(N)=O)c1C | . | . | . | . | / | .
CC(=O)N(c1ccc2oc(=O)sc2c1)S(=O)(=O)c1cccs1 | . | . | -51 | . | . | ?
C=CCNc1nc(-c2sc(NC(=O)C(C)(C)C)nc2C)c(-n2cc(-c3ccccc3)nn2)s1 | 21µM | . | . | . | . | 15µM
CCOCCCNC(=O)c1cc(-c2ccc(Br)s2)nc2ccccc12 | . | . | . | . | . | ?
CCC(C)NC(=O)CCCN1C(=O)CCn2nc(-c3cccn3C)cc21 (configuration not stated) | . | . | / | / | . | .
CC1(C(=O)NS(=O)(=O)c2cccc(OC(F)F)c2)CCN1C(=O)c1ccccc1CCc1ccccc1 (configuration not stated) | ? | . | . | . | . | ?
COc1ccc(CC(=O)N/N=C/c2c(C)n(C)c3ccccc23)cc1OC | 9.2µM | . | . | . | . | 9.2µM
COc1cccc(CNC(=O)Cn2cc3c(n2)-c2c(oc(C(=O)N4CCOCC4)c2C)CC3)c1 | 18.4µM | . | / | / | . | 20.6µM
COc1cc(CNC2CCCCCC2)cc(OC)c1OC | . | . | . | . | . | .
C#CCOc1ccccc1/C=N/NC(=O)c1ccccc1OCc1ccccc1 | ? | . | . | . | . | 20.6µM
COc1cc(NC(=O)CCN2CC(C)OC(C)C2)cc(OC)c1 (configuration not stated) | . | . | . | . | . | .
O=C(OCC1CCNCC1)c1ccc2c(c1)OCO2 | . | . | . | . | . | .
COc1ccc(C(=O)NNC(=S)NC(=O)c2ccc(Cl)cc2)cc1 | ? | . | . | . | / | 23µM
O=C(NNC1=C(C(=O)C(F)(F)F)CCC1)c1cccc(Cl)c1 | 5.8µM | . | . | . | . | 6.5µM
O=C(CSc1nc2c([nH]c3ccccc32)c(=O)n1-c1ccccc1)N1CCCc2ccccc21 | . | . | / | / | . | .
CC(C)C/C=C1\CCc2c([nH]c3ccccc23)C1=O | . | . | ? | . | / | .
CCCc1[nH]nc2c1C(c1ccc(O)cc1OCC)C(C#N)=C(N)O2 (configuration not stated) | ? | . | . | -75.6 | . | ?
N#Cc1ccc2c(c1)nc1ccccn12 | . | . | . | . | / | .
SMILES | DT40 TDP1 CPT | DRD3 agonist | DRD3 antagonist | IL-1B inflam inh | ClpP mod | TDP1 cell noCPT
COc1ccc(S(=O)(=O)N(C)c2ccc(C(=O)N3CCN(C)CC3)cc2)cc1 | . | . | . | . | / | .
O=C(Cn1c(=O)n(Cc2ccc(C(=O)NCc3ccc4c(c3)OCO4)cc2)c(=O)c2ccccc21)Nc1ccc(F)cc1F | . | . | / | / | . | ?
COC(=O)CCC(=O)Nc1ccc2oc3c(c2c1)CCCC3 | . | . | . | . | . | .
CC(C)NCC(O)COCCOc1ccc(Cl)cc1 (configuration not stated) | . | . | . | . | . | ?
O=C(OCCOc1ccc(Cl)cc1)c1cc(S(=O)(=O)N2CCCCC2)ccc1N1CCOCC1 | 13µM | . | . | . | ? | ?
COC(=O)c1cccc(NC(=O)c2nn(C)c(=O)c3ccccc23)c1 | 23µM | . | . | . | . | 8.2µM
CCOC(=O)N1CCC2(CC1)CC(=O)c1c(ccc3oc(C(=O)O)c(C)c13)O2 | . | . | . | . | 35µM | .
CCOC(=O)c1ccc(NC(=O)c2cccc(C)c2[N+](=O)[O-])cc1 | . | . | . | . | / | .
O=C(NCC1COCCO1)c1cc(COc2ccc(F)cc2F)on1 (configuration not stated) | . | . | . | . | . | .
CCC(c1nc2ccccc2[nH]1)n1c(-c2ccnc(Cl)c2)nc2ccccc21 (configuration not stated) | . | . | -75 | ? | . | .
COC(=O)C1=C(O)/C(=C\c2ccc(OCC(=O)Nc3ccc(OC)cc3)cc2)N=C1C | . | . | . | . | . | .
Cc1c(C(=O)NC(=S)Nc2ccc(NC(=O)c3cccs3)cc2)cccc1[N+](=O)[O-] | ? | . | ? | . | . | 13µM
COCCNC(=S)N(CCc1c(C)[nH]c2ccc(C)cc12)Cc1cc(OC)c(OC)c(OC)c1 | 18µM | . | . | . | . | ?
COc1ccccc1-c1cc(NC(C)=O)c2ncc(-c3cccc(C(F)(F)F)c3)n2c1 | 23µM | . | . | . | . | 21µM
Nc1c(Cl)c(Cl)nc(C(=O)OCC(=O)NCc2ccccc2)c1Cl | . | . | . | . | . | .
O=C(CCNc1cccc(Cl)c1)c1cccs1 | 10µM | . | . | . | . | 15µM
COc1cc2c(cc1OC)C1=NC(=O)CN1C(SCc1ccccc1C)=N2 | 10µM | . | . | . | 18µM | 10µM
O=C(NCCc1csc(-c2cccnc2)n1)c1cccc(C(F)(F)F)c1 | / | . | / | / | . | /
C=CCNc1nc(N)c([N+](=O)[O-])c(Nc2ccccc2OC)n1 | ? | . | . | . | . | .
CCC(=O)N1c2ccccc2CC1C(=O)NCc1ccc(N(C)C)cc1 (configuration not stated) | . | . | / | / | . | .
O=c1[nH]nc(Cc2ccc(-c3cccc(Cl)c3)o2)c2ccccc12 | 16µM | . | -61 | . | . | ?
